# An excerpt weighted towards active compounds, which were near 5.8% of everything screened.
# MCF10A rereplic = A quantitative high throughput screen for small molecules that induce DNA re-replication in MCF 10a normal breast cells; AID 624296, 2012; MCF 10A DNA re-replication, Hoechst nuclear intensity, 48 h; Potency, µM (doses to about 46.1 µM), without a hit: at the top dose activity, positive = re-replication, actives largely listed as activators; 350,000 compounds, 2.9% hits; further: % of control where 0% means no effect; nearly all actives have a fitted effect of over 50% in size
# KB-3-1 cytotox = qHTS assay for MDR1-selective chemotherapeutics: Primary screen using the parental adenocarcinoma cell KB-3-1. 400,000 compounds, 1.4% hits. AID 1347075, 2019. Potency, µM (series often up to 46.1 µM), most hits filed as cytotoxic. KB-3-1 viability, CellTiter-Glo ATP luminescence, 72 h; further: on the % scale 0 is the no-effect control and ±100 the full control effect; nearly all actives have a fitted effect of over 60% in size
#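 KB-3-1 parental drug-naive adenocarcinoma cells in DMEM/10% FBS, incubated 72 h at 37 C with pin-transferred compounds across a concentration series. Viability by CellTiter-Glo luminescence; concentration-response curves fitted after normalization.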
# PINK1 expr mod = A Quantitative High throughput Screen to Identify Chemical Modulators of PINK1 Expression; AID 624263, 2012; Potency, µM (highest dose often 76.6 µM), for the others: at the highest dose activation (PINK1 increase), most hits filed as activators; 410,000 compounds, 0.2% hits; PINK1 immunofluorescence, high-content cytometry, 24 h; active means well fitted activation curve with a large enough effect; inconclusive means small, poorly fitted or top-dose-only effect; cell line not stated here; further: % of control where 0% means no effect; nearly all actives have a fitted effect of over 65% in size
#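 Stable cell line treated 24 h with compounds at 5 concentrations (CCCP controls), then fixed and immunostained for PINK1 plus nuclear and cell stains; PINK1 immunofluorescence quantified by laser-scanning microplate cytometry.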
# KB-V1 MDR tox = qHTS assay for MDR1-selective chemotherapeutics: Primary screen using the drug-selected MDR subline cells KB-V1; 400,000 compounds, 3.4% hits; KB-V1 MDR cells viability, CellTiter-Glo, 72 h; Potency, µM (doses to about 46.1 µM), usual class: cytotoxic; AID 1347076, 2019; further: on the % scale 0 is the no-effect control and ±100 the full control effect; nearly all actives have a fitted effect of over 60% in size
#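 qHTS viability screen in drug-selected KB-V1 MDR cells: 72 h compound treatment at 37 degrees C, ATP luminescence end point.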
# ALOX12 inh = Primary qHTS assay for inhibitors of human arachidonate 12S-lipoxygenase (ALOX12): Round 2 | Polyunsaturated fatty acid lipoxygenase ALOX12 (Homo sapiens), P18054 | AID 1671190, 2021 | purified 12hLO, xylenol orange hydroperoxide absorbance | 580,000 compounds, 1.1% hits | Potency, µM (top dose mostly 108 µM), without a hit: at the highest dose activity change, negative = inhibition, hits mostly inhibitors; further: on the % scale 0 is the no-effect control and ±100 the full control effect
# Target sequence (P18054 whole entry, looked up): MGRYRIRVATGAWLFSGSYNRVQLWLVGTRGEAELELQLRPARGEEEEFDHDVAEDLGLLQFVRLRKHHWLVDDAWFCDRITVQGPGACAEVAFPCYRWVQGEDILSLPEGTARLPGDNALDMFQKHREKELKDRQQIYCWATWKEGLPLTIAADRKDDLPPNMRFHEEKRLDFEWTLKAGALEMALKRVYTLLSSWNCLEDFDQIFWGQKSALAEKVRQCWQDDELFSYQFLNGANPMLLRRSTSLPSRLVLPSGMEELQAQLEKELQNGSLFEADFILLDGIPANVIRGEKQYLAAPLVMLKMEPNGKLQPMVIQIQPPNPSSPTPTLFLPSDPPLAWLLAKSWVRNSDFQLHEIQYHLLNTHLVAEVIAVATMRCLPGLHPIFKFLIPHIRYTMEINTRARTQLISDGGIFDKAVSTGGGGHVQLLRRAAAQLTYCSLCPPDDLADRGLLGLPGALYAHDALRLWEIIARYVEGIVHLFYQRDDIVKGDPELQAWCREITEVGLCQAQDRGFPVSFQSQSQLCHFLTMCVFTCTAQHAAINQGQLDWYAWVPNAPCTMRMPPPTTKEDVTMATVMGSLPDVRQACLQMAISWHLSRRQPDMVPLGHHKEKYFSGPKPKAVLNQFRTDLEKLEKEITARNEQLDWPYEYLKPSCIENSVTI
#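 Purified human 12hLO at 150 nM in 25 mM Hepes, 0.01% Triton X-100, pH 7.0, preincubated 15 min at room temperature with compound. Reaction started with 40 uM arachidonic acid, 30 min at room temperature. Hydroperoxide measured by Fe-xylenol orange, 573/405 nm absorbance ratio.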
# SW480 rereplic = A quantitative high throughput screen for small molecules that induce DNA re-replication in SW480 colon adenocarcinoma cells; SW480 DNA re-replication, Hoechst DNA content imaging, 48 h; Potency, µM (doses to about 46.1 µM), for inactives: top-dose re-replication activation, most hits filed as activators; 340,000 compounds, 1.8% hits; further: % of control where 0% means no effect; nearly all actives have a fitted effect of over 55% in size
#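 DNA re-replication was detected as more nuclei of elevated Hoechst intensity after 48 hr exposure to compound (23 nL pinned per well of 250 cells).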
# * marks the source's active call; other numbers are inactive results; i = inactive; u = inconclusive; x = no result given; ! = a repeat was not active; [ ] = another dose, or the depositor's remark. Unless noted, the call rests on the fitted dose curve; in most records, active means well fitted curve in the direction sought with a large enough effect; inconclusive means small, poorly fitted or top-dose-only effect, or another doubt; inactive means no such curve, though single readings can be large; an effect the other way counts as inactive or inconclusive. Potency means the concentration at half of the fitted maximal effect.
SMILES,MCF10A rereplic,KB-3-1 cytotox,PINK1 expr mod,KB-V1 MDR tox,ALOX12 inh,SW480 rereplic
C[C@@H](C(=O)NCCc1c[nH]c2ccccc12)[C@H]1C[C@]1(C)[C@H](NC(=O)OCc1ccccc1)c1ccccc1,-4.5%,16.4µM*,2.8%,i,u,14.6µM*
N#Cc1ncn(Cc2nnc(-c3ccccc3)o2)n1,x,x,x,x,2.2%,x
Cc1cc(C)n2nc(SCC(=O)Nc3ccc(F)c(F)c3F)nc2n1,-4.6%,i,2.9%,i,-20.6%,-2.0%
C=CCNC(=O)C1CCN(c2cnccn2)CC1,0.231µM*,i,3.6%,u,0.0%,-50.1%
C=C(C)Cn1c(N2CCN(CC(=O)OCC)CC2)nc2c1c(=O)[nH]c(=O)n2C,x,x,x,x,0.0%,x
CC1(c2ccccc2)N(Cc2ccccc2)C(=O)OC12CCN(Cc1cccc(O)c1)CC2 (configuration not stated),x,x,x,x,-28.8%,x
COc1ccc(Nc2ccnc(Nc3ccc(OC)cc3)n2)cc1,23.1µM*,u,-3.9%,16.4µM*,3.1%,u
Cc1nc(-n2nc(C)c(Cl)c2C)sc1C(=O)N1CCC(C)CC1,x,x,x,x,35.5%,x
CC(C)CCn1c(NCCc2ccccc2)nc2c1c(=O)n(C)c(=O)n2C,20.0%,u,1.6%,13µM*,5.3%[57.4 µM],-2.9%
O=C1CC(c2ccccc2)N(C(=O)C2CC2)CCCN(C(=O)c2ccc3cc[nH]c3c2)CCN1 (configuration not stated),x,x,x,x,15.9%,x
COCCn1c(N2CCN(CCO)CC2)nc2c1c(=O)[nH]c(=O)n2C,x,x,x,x,-0.7%,x
O=C(C1CCN(C(=O)N2CC3CC(C2)[C@H]2CCCC(=O)N2C3)CC1)N1CCc2ccccc2C1 (some centres not stated),x,x,x,x,7.9%,x
N#Cc1nc(N(c2ccccc2)c2ccccc2)nc(-n2cccc2)n1,x,i,1.3%,i,x,x
Cc1nn(-c2ccc(F)cc2F)c2c1C(C(=O)c1ccc(C(C)C)cc1)CC(=O)N2 (configuration not stated),x,x,x,x,-18.7%,x
O=c1oc2ccccc2c(NCC2CCCCC2)c1NS(=O)(=O)c1ccc(Cl)cc1,x,x,x,x,-13.1%,x
CN(C)CC(C)(C)NS(=O)(=O)c1ccc(Cl)cc1,14.6µM*,i,x,i,7.8%[57.4 µM],u
C/C(=N\NC(=O)c1ccc(CN(C)S(=O)(=O)c2ccc(C)cc2)cc1)c1ccc(OC(F)F)cc1,u,10.3µM*,5.0%,2.59µM*,14.0%,-16.4%
O=C(NNc1ccccc1[N+](=O)[O-])Nc1ccc(Cl)c(Cl)c1,u,u,u,i,u,-2.3%
COC(=O)c1c(C)oc2ccc(N(C(=O)c3ccncc3)S(=O)(=O)c3cc(C)ccc3C)cc12,x,13µM*,0.8%,6.51µM*,-1.0%,x
O=C(CCCCn1c(=O)[nH]c2ccsc2c1=O)NCCc1ccccc1,0.8%,i,2.0%,i,-1.5%,-8.7%
CCn1c(SCC(=O)Nc2nnc(C)s2)nc2c(c1=O)SC(C)C2 (configuration not stated),2.2%,i,0.4%,i,11.7%,0.0%
O=C(Nc1nc(-c2cccnc2)cs1)c1cccc([N+](=O)[O-])c1,-4.4%,i,10.7%,i,3.5%,-5.5%
CSc1ccc(NC(=O)c2sccc2C)cc1,x,x,x,x,4.2%,x
Cc1c(/C=N/NC(=O)COc2ccccc2[N+](=O)[O-])c2ccccc2n1C,17.6%,u,6.6%,u,-2.1%,u
CC(NC(=O)c1ccc(-c2ccc(F)cc2)o1)C12CC3CC(CC(C3)C1)C2 (configuration not stated),x,x,x,x,-30.7%,x
SMILES,MCF10A rereplic,KB-3-1 cytotox,PINK1 expr mod,KB-V1 MDR tox,ALOX12 inh,SW480 rereplic
O=C(Nc1cccn(Cc2c(F)cccc2Cl)c1=O)NC1CCCCC1,20.6µM*,2.59µM*,2.8%,u,-6.7%,18.4µM*
CC(=O)N1CCC(N(CCCN2CCC(C)CC2)C(=O)Nc2cccc(C)c2C)CC1,x,x,x,x,-8.0%,x
O=S(=O)(c1ccccc1)N1CCN(c2cc(-c3ccccc3)nc3ncnn23)CC1,-4.4%,i,2.5%[38.3 µM],u,0.0%,6.2%
S=C(c1ccc(-c2ccc(Cl)cc2)o1)N1CCCCC1,1.2%,u,3.4%[38.3 µM],i,15.8µM*,7.1%
COc1ccc([C@H]2N[C@]3(CCCN(Cc4ccc(F)cc4)C3=O)[C@H]3C(=O)N(Cc4ccccc4)C(=O)[C@@H]23)cc1,x,i,0.2%,i,35.5µM*,x
COc1cc2c(cc1OC)C(c1ccc(-c3ccc(Cl)c(Cl)c3)o1)=NCC2,2.31µM*,16.4µM*!,-4.5%,u,u,18.4µM*
CN(C)CC(CCC(CN(C)C)C(=O)c1ccccc1)C(=O)c1ccccc1 (configuration not stated),u,16.4µM*,-1.7%,8.2µM*,x,u
CCCNC(=O)Cn1nc(C)n2nc(-c3ccc(CC)cc3)cc2c1=O,x,x,x,x,11.5%,x
Cc1ccc(S(=O)(=O)Nc2ccccc2CNc2ncc(Br)cc2Br)cc1,-2.7%,u,u,2.91µM*,-0.2%,u
CCc1sc(C(=O)Nc2cccnc2)cc1Br,-2.9%,i,-1.3%,i,25.1µM*,1.7%
NC(=O)C1CCN(C(=O)CCNc2ncnc3nc[nH]c23)CC1,x,x,x,x,1.5%,x
Cc1nc2c(OCc3ccc(C#N)cc3)cccn2c1N(C)Cc1cccs1,x,u,0.8%,14.6µM*,-5.8%,x
COC(=O)c1cc(-c2cnn(C)c2C)nc2ccccc12,x,x,x,x,-16.6%,x
Cc1ccc(NC(=O)c2ccccc2[N+](=O)[O-])nc1,u,u,8.1%,i,-2.6%,u
CCOC(=O)c1c(-c2ccc(OC)cc2)nc2nonc2c1N,-5.1%,u,-2.1%[38.3 µM],13µM*,-8.3%,-12.3%
CN(C)C(=O)c1ccc(-c2nccc(NCc3cccnc3)n2)cc1,x,x,0.1%,x,u,x
COc1ccc(OCCN2CCC(C(=O)NC(c3ccc(Cl)cc3)c3cccnc3)CC2)cc1 (configuration not stated),x,i,10.0%,i,-6.5%,x
O=C(CNC(=O)c1ccccc1F)N/N=C/c1cc(Br)ccc1OC(=O)/C=C/c1ccco1,u,u,1.0%,16.4µM*,-20.4%,6.51µM*
O=C1CC(N2CCN(Cc3ccccc3)CC2)C(=O)N1CCc1ccccc1 (configuration not stated),25.9µM*,i,14.1%[38.3 µM],i,0.1%,-5.0%
